# High-throughput results deposited in PubChem by several laboratories.
# PAFAH1B2 FP inh – PAFAH1B2 (human) inhibition; AID 492953; P68402; recombinant PAFAH1B2, FP-rhodamine activity probe, fluorescence polarization; inhibition, % at 3.39 µM; 1.2% of 340,000 active;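 active means inhibition above the mean of all tested compounds plus 3 SD, cut at about 24% in these data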;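 further: 0% = enzyme with DMSO and 100% = wells lacking PAFAH1B2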
# Target sequence (P68402 whole entry, looked up): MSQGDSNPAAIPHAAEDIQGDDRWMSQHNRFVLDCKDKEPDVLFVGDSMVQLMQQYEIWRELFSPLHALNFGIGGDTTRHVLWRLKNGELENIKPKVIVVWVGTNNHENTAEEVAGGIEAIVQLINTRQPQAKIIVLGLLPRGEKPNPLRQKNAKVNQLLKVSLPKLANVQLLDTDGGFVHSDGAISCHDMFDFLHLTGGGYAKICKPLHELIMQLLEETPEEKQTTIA
# pPAFAH FP inh – inhibitors of human plasma PAF acetylhydrolase (pPAFAH). inhibition, % at 3.39 µM. recombinant pPAFAH, FP-rhodamine probe fluorescence polarization. 1.5% of 330,000 active. Q13093;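 active means inhibition above the mean inhibition across the screen plus 3 SD, cut at about 25% in these data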;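 further: inhibitors block binding of the rhodamine activity-based probe so polarization drops; 0% = enzyme with DMSO and 100% = wells lacking pPAFAH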
# PAFAH1B3 FP inh – blocks human PAF acetylhydrolase 1B catalytic subunit 3. inhibition, % at 3.39 µM. recombinant PAFAH1B3, FP-rhodamine probe, fluorescence polarization. 0.28% of 340,000 active. AID 492972. Q15102;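 active means inhibition above the screen-wide average of all tested compounds plus 3 SD, cut at about 25% in these data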;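 further: 0% = enzyme with DMSO only and 100% = wells lacking PAFAH1B3 protein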
# Target sequence (Q15102 whole entry, looked up): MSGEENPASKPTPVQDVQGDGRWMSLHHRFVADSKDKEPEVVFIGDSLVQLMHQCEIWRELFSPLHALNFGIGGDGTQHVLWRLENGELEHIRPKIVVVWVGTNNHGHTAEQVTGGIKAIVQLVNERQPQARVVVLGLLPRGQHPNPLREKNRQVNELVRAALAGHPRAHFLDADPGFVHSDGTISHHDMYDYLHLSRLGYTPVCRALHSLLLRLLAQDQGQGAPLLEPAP
# PAFAH2 FP inh – inhibitors of human PAFAH2; inhibition, % at 3.39 µM; 0.99% of 340,000 active; Q99487; recombinant PAFAH2, FP-rhodamine activity probe, fluorescence polarization; AID 492956;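 active means inhibition above the mean over all tested compounds plus 3 SD, cut at about 30% in these data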;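 further: inhibitors block probe labeling of enzyme so polarization drops; 0% = enzyme with DMSO and 100% = wells lacking PAFAH2 protein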
# Pemphigus Ab inh – inhibitors of pemphigus antibody binding to human desmoglein-3; DSG3-coupled beads, scFv-anti-DSG3-GFP binding, flow cytometry; active compounds read low; P32926; binding (percent of control), % at 10 µM; 0.48% of 310,000 active; AID 588358;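 active means binding more than 3 SD below its plate's average and above zero; inconclusive means below that plate limit but binding exactly zero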;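 further: hits lower antibody fragment binding to DSG3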
# M18AAP inhibitor – blocks P. falciparum M18 aspartyl aminopeptidase. inhibition, % at 7.35 µM. 1.2% of 290,000 active. recombinant PfM18AAP, H-Glu-NHMec fluorogenic cleavage;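 active means inhibition above the campaign mean inhibition over all tested compounds plus 3 SD, cut at about 28% in these data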;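 further: 0% = plate median of test compound wells and 100% = 2 mM ZnCl2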
# * marks the source's active call; other numbers are inactive results; u = inconclusive; x = no result shown. An excerpt weighted towards active compounds, which were near 3.8% of everything screened.
SMILES,PAFAH1B2 FP inh,pPAFAH FP inh,PAFAH1B3 FP inh,PAFAH2 FP inh,Pemphigus Ab inh,M18AAP inhibitor
Cc1ccc(C)c(Cn2c3ccccc3c3cnn(CC(=O)NCCCN4CCCCC4)c(=O)c32)c1,-1,-1,8,-4,96,3
O=C(COc1ccc2ccccc2c1)Nc1ccc(Cc2ccncc2)cc1,0,-1,1,-1,37*,2
CC(=O)c1ccc(S(=O)(=O)N2CCC(C(=O)Nc3ncc(C)s3)CC2)cc1,4,2,5,6,106,x
Cc1nc(Nc2ccccc2)sc1C(=O)c1ccccc1,x,15,x,x,80*,-5
COc1ccccc1NS(=O)(=O)c1ccc(N/N=C/c2ccccc2OCC(=O)O)c([N+](=O)[O-])c1,9,29*,13,15,81,3
O=c1[nH]nc(SCc2ccccc2)n1C1CC2C=CC1C2 (centres undefined),26*,8,1,-7,113,1
Cn1c(SCc2ccc(F)cc2)nnc1-c1cnccn1,2,2,2,-3,76*,-4
Cc1ccc(S(=O)(=O)n2nc(-c3cccnc3)nc2N)cc1,33*,1,0,6,102,-2
O=C(NNc1c2ccccc2nc2ccccc12)c1cccc(O)c1,8,26*,16,16,x,8
COc1cc(C(=O)OC(C)CN2C(C)CCCC2C)cc(OC)c1OC (centres undefined),-1,5,-1,0,111,6
O=C(NNc1ccc(F)cc1)c1c(F)cccc1Cl,6,0,10,9,x,30*
O=C(NCCN1CCOCC1)C(=O)NCC1OCCN1S(=O)(=O)c1ccc(Cl)cc1 (centres undefined),x,x,x,x,100,x
CCN(C1CCCCC1)S(=O)(=O)CCNC(=O)c1ccc(OC)cc1,x,x,x,x,103,x
COc1ccc(Cn2nnc3c(=O)[nH]c(C4CCN(S(=O)(=O)c5ccc(C)cc5)CC4)nc32)cc1,0,10,10,2,x,-3
Cn1c2ccccc2c2cc(/C=N/NC(=O)c3ccc(O)cc3O)ccc21,23,31*,33*,-22,103,22
Cc1cc(C)n(CCNc2nc3nonc3nc2N2CCCCC2)n1,5,28*,0,-1,100,-4
COCCC(=O)N(Cc1ccc2c(c1)OCO2)C(C(=O)NC1CCCCC1)c1ccncc1 (centres undefined),1,0,3,17,100,30*
CCOc1ccccc1NC(=O)COC(=O)C(CC)c1ccccc1 (centres undefined),1,2,5,2,126,-2
Nc1nc(-c2cc(-c3ccccc3)no2)cs1,0,4,1,8,97,1
COc1ccc2ccccc2c1C(=O)/C=C\c1ccoc1,1,27*,0,6,102,3
C[C@@H](C(=O)OCC(=O)c1ccc(F)c(F)c1)N1C(=O)C2CCCCC2C1=O (some centres undefined),3,28*,3,20,u,x
O=C1C(=O)C(c2ccccc2)C(=O)C1c1ccccc1 (centres undefined),32*,x,10,7,88,x
CCc1c(O)nc(SCC(=O)Nc2ccc(Cl)cc2)n(-c2ccccc2)c1=O,x,x,x,x,107,x
CC1CCCC(NC(=O)COC(=O)Cc2ccc(Cl)cc2)C1C (centres undefined),20,28*,15,16,112,x
CCOC(=O)CC(=O)CSc1nc(N)c(C#N)c(-c2ccc(F)cc2)c1C#N,4,28*,-6,4,106,21
SMILES,PAFAH1B2 FP inh,pPAFAH FP inh,PAFAH1B3 FP inh,PAFAH2 FP inh,Pemphigus Ab inh,M18AAP inhibitor
O=C(/C=C/c1ccc(Cl)c(C(F)(F)F)c1)N1CCN(c2ccccn2)CC1,2,29*,3,40*,98,-5
O=C(CSc1n[nH]c(=O)n1C1CC1)Nc1ccccc1,5,3,-6,-3,112,-3
Cc1cccn2c(=O)c(C=NCc3ccco3)c(Nc3ccc(SC(F)F)cc3)nc12,2,34*,-1,-5,x,7
CCCC(=O)OCC(=O)Nc1ccc(N=Nc2ccccc2)cc1,0,10,10,-2,96,3
O=C(Nc1c(C(=O)O)[nH]c2ccccc12)NC1CCCCC1,27*,11,-3,45*,118,-4
COc1ccc(C(=O)Nc2ccc(S(=O)(=O)Nc3ncccn3)cc2)cc1OC,8,2,14,5,108,0
CCOc1ccc(NS(=O)(=O)c2ccc3c(c2)N(C(C)=O)CCO3)cc1,4,32*,11,0,x,-7
Cc1cc(C)cc(N2C(=O)CC(Sc3ccccc3C(=O)O)C2=O)c1 (centres undefined),0,-7,6,5,107,-14
CCn1c(COc2ccccc2C)nnc1SCC(=O)NCc1ccccc1,2,3,3,0,99,8
Cc1ccc(S(=O)(=O)c2ccc(Cl)cc2)cc1S(=O)(=O)N1CCN(C)CC1,26*,6,4,-1,103,6
O=C(CCC(=O)N1CCN(S(=O)(=O)c2ccccc2Cl)CC1)c1ccccc1,2,x,10,17,101,x
Nc1cc(Cl)ccc1N1CCCCCC1,4,4,13,0,106,4
Cc1ccc(S(=O)(=O)/N=C2\SC(CC(=O)Nc3ccc(F)cc3)C(=O)N2c2ccccc2)cc1 (centres undefined),32*,3,-1,-5,102,-1
O=C(CCS(=O)(=O)c1ccccc1)OCc1ccc([N+](=O)[O-])cc1,0,3,-2,-3,99,-1
CN(Cc1ccccc1)S(=O)(=O)c1ccc(S(=O)(=O)N(Cc2ccc(F)cc2)C2CCCC2)cc1,3,-3,0,6,98,-5
O=C(CSc1ccc(Cl)cc1)Nc1ccc(N2CCN(C(=O)c3ccco3)CC2)cc1,26*,20,1,11,110,3
C[C@H](CO)N1C[C@H](C)[C@@H](CN(C)C(=O)Nc2ccccc2F)OCc2cnnn2CCCC1=O,x,x,x,x,95,x
CC1CCN(C(=O)c2ncn3c2c(=O)[nH]c2cccnc23)CC1,x,x,x,x,95,x
CCOC(=O)/C=C/C(=O)OCC(=O)Nc1ccc(Cl)cn1,-6,2,-1,-2,104,-19
CCC(C(=O)N1CCN(Cc2ccc3c(c2)OCO3)CC1)n1c(=O)[nH]c2ccccc2c1=O (centres undefined),-4,1,2,1,87,6
COc1ccccc1-c1cn(-c2ccccc2)c(=S)[nH]1,2,6,0,-4,114,13
CCCc1cc2c(cc1N(C)S(=O)(=O)c1ccccc1)OCO2,1,x,-2,0,x,x
